According to PubChem BioAssay AID1347416 (National Center for Advancing Translational Sciences (NCATS), 2020):
In all, about 4,100 compounds went through this assay and about 1,600 (39%) were called active. Another 25% or so got no clear call; they are omitted. Some of the results follow. A number with no mark means an inactive call. Calls follow the shape of the dose curve; as a rule, active = well fitted inhibition curve with a large enough effect; inconclusive = small, poorly fitted or top-dose-only effect; inactive = no such curve, though single readings can be large or run the other way.

experiment: qHTS Validation assay for Inhibitors of Plasmodium falciparum Dd2 growth in vitro; also: nearly all actives have a fitted effect of over 70% in size; conditions: P. falciparum Dd2 in RBCs, SYBR Green growth, 72 h; series mostly up to 28.7 µM; activity change, negative = inhibition: at the top concentration
Method in brief: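 P. falciparum Dd2-infected red blood cells (2.5% hematocrit, 0.3% parasitemia) grown 72 h at 37 °C under 5% O2 with compounds in a titration, 29 uM to 0.5 nM final. Growth read as SYBR Green-1 fluorescence after ~16 h lysis; artesunate 300 nM as positive control.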
% is scaled to controls: 0 for no effect and ±100 for the full control effect; potency is read from the fitted curve at half-maximal effect.

Q: With `O=C(COc1ccc(Cl)cc1)N1C[C@@H](CO)[C@H](c2ccccn2)C1` as the molecule, how does the “activity change, negative = inhibition” value read?
A: Its value is 7.42%.

Q: For `COc1ccc2nc(C[C@@H]3C[C@@H](C(C)C)[C@H](CNCc4ccccc4OC)C=C3C)[nH]c2c1`, which Potency is on record?
A: Its Potency is 9.44 µM (active).

Q: For `CC1CCCCN1c1ccc(N)cc1C(N)=O` (configuration not stated), which “activity change, negative = inhibition” value is on record?
A: The value was 20.7%.

Q: With `CCc1ccc(S(=O)(=O)N2CCC(n3cnnc3CC)CC2)cc1` as the molecule, how does the “activity change, negative = inhibition” value read?
A: The value was -9.08%.

Q: For `CCC(C)(C)n1nnnc1C(c1cc2cccc(C)c2[nH]c1=O)N1CCN(C(=O)c2ccco2)CC1` (configuration not stated), which Potency is on record?
A: Its Potency is 6.68 µM (active).

Q: For `COc1ccc(NC(=O)CSc2nc(-c3ccc(OC)cc3)[nH]c2-c2ccc(F)cc2)cc1`, which “activity change, negative = inhibition” value is on record?
A: Its value is 41.4%.

Q: Which “activity change, negative = inhibition” value does the source give for `Cn1nc(C(F)(F)F)c(Cl)c1C(=O)N[C@@H]1CCNC[C@H]1O` here?
A: Its value is 48%.

Q: With `CCCCCCNC(=O)Cc1csc2nc(C)c(-c3cc(C)n(-c4cccc(C)c4)n3)c(=O)n12` as the molecule, how does the Potency read?
A: Its Potency is 15 µM (active).

Q: With `CCCC1=[N+](CC)CCn2c(C)ccc21` as the molecule, how does the “activity change, negative = inhibition” value read?
A: Its value is -15.7%.

Q: With `CCOC(=O)c1cn(CC)c2c(ccc3ccccc32)c1=O` as the molecule, how does the “activity change, negative = inhibition” value read?
A: Its value is 20.8%.

Q: For `OC(CNCc1cccc(Br)c1)c1ccccc1` (configuration not stated), which Potency is on record?
A: The Potency was 5.96 µM (active).

Q: For `OC1CCN(c2cc(N3CCOC(c4ccc(F)cc4)C3)ncn2)CC1` (configuration not stated), which “activity change, negative = inhibition” value is on record?
A: Its value is 23.8%.

Q: Which “activity change, negative = inhibition” value does the source give for `CC(C)(C)c1ccc(OCCn2ccccc2=O)cc1` here?
A: Its value is -19.2%.

Q: Which “activity change, negative = inhibition” value does the source give for `CC(C)Sc1nc2sc3c(c2c(=O)n1Cc1ccccc1)CCCC3` here?
A: The value was -20%.

Q: For `CC(Oc1ccc(F)cc1)C(=O)Nc1cc(C(F)(F)F)ccc1-n1cncn1` (configuration not stated), which Potency is on record?
A: Its Potency is 1.68 µM (active).

Q: With `Cc1cn2nc(-c3nc(C4CCCN(C(=O)c5ccc(C)c(F)c5)C4)no3)cc2c(=O)[nH]1` (configuration not stated) as the molecule, how does the “activity change, negative = inhibition” value read?
A: The value was -21.2%.

Q: For `COc1ccccc1NC(=O)Cn1cccc1-c1nc(-c2ccc(F)cc2)no1`, which “activity change, negative = inhibition” value is on record?
A: Its value is -5.56%.

Q: With `CCOC(=O)C1=C(C)N=c2s/c(=C\c3ccc(OCC(=O)O)cc3)c(=O)n2C1c1ccccc1OC` (configuration not stated) as the molecule, how does the “activity change, negative = inhibition” value read?
A: The value was -9.3%.

Q: Which “activity change, negative = inhibition” value does the source give for `CC(C)CCNC(=O)c1ccc2c(c1)CC(=O)N2Cc1ccccc1` here?
A: The value was 1.52%.

Q: With `CC1CCCN(Cc2c(O)ccc3c4c(c(=O)oc23)CCCC4)C1` (configuration not stated) as the molecule, how does the Potency read?
A: The Potency was 6.68 µM (active).

Q: For `CCN1c2cc(C(=O)Nc3cc(C)cc(C)c3)ccc2C(=O)N2CCCC21` (configuration not stated), which “activity change, negative = inhibition” value is on record?
A: The value was -17.1%.

Q: With `CCc1nc2c(c(-c3ccc(Cl)cc3)n1)CCN(CC1CCCCC1)CC2` as the molecule, how does the “activity change, negative = inhibition” value read?
A: The value was -2.24%.

Q: Which Potency does the source give for `COc1ccccc1N1CCN(C(c2cc3ccc(C)cc3[nH]c2=O)c2nnnn2C2CCCC2)CC1` (configuration not stated) here?
A: Its Potency is 7.5 µM (active).

Q: For `CNC(=O)N1CCc2c(sc3ncnc(N(C)C)c23)C1`, which “activity change, negative = inhibition” value is on record?
A: Its value is 3.51%.

Q: For `O=c1[nH]c(N2CCOCC2)nc2c1CCN(Cc1cc(Br)ccc1F)CC2`, which Potency is on record?
A: Its Potency is 5.31 µM (active).

Q: Which Potency does the source give for `CC(C)=NOC(=O)c1c(C)noc1-c1snnc1C` here?
A: The Potency was 6.68 µM (active).

Q: For `OC(CNCC(c1ccco1)N1CCCCC1)c1ccccc1` (configuration not stated), which Potency is on record?
A: Its Potency is 5.96 µM (active).

Q: For `Cc1noc(C)c1-c1cc2cc(CN(C)C)oc2c(NCCOc2ccccc2)n1`, which Potency is on record?
A: Its Potency is 15.3 µM (active).

Q: Which “activity change, negative = inhibition” value does the source give for `COCCN1C(=O)CCC2(CNC(=O)CCc3nc4ccccc4[nH]3)CCCC=C12` (configuration not stated) here?
A: Its value is 12.1%.

Q: Which Potency does the source give for `COC(=O)CC1Oc2ccc(Cl)cc2-n2cc(-c3ccc(F)cc3)nc21` (configuration not stated) here?
A: The Potency was 4.22 µM (active).

Q: For `CCOc1cc(CN2CCCC(N3CCN(c4ccc(F)cc4)CC3)C2)ccc1OC` (configuration not stated), which “activity change, negative = inhibition” value is on record?
A: Its value is -9.71%.

Q: With `COCCN1C(=O)c2ccccc2C(C(=O)Nc2nc3ccccc3[nH]2)C12CCCCC2` (configuration not stated) as the molecule, how does the Potency read?
A: Its Potency is 4.73 µM (active).

Q: For `O=C(c1cccc(O)c1)N1CC=C(c2cnc3cnc(-c4ccccc4)cn23)CC1`, which Potency is on record?
A: Its Potency is 9.68 µM (active).

Q: For `N=c1c2c3c(sc2ncn1Nc1ccccc1)CCC3`, which Potency is on record?
A: The Potency was 3.35 µM (active).

Q: Which Potency does the source give for `COc1cc(NC(=O)CSc2nc(-c3ccccc3)no2)cc(OC)c1` here?
A: Its Potency is 2.37 µM (active).

Q: Which Potency does the source give for `CCOC(=O)N1CCc2c(sc3c2c(=O)n(Cc2ccccc2)c(=O)n3Cc2ccccc2Cl)C1` here?
A: The Potency was 4.73 µM (active).

Q: For `Cc1cc(C)cc(Nc2cc(C)nc3nc(C)nn23)c1`, which Potency is on record?
A: Its Potency is 5.31 µM (active).

Q: For `N#C/C(=C\c1ccc(Cl)cc1)c1nc(-c2cc3ccccc3oc2=O)cs1`, which “activity change, negative = inhibition” value is on record?
A: The value was 31.2%.

Q: Which “activity change, negative = inhibition” value does the source give for `O=C(C1CCCCC1)N1CCN(C2CCN(Cc3cccnc3)C2=O)CC1` (configuration not stated) here?
A: The value was -19.1%.

Q: For `NC(=O)CN1C(=O)CO[C@H]2CN(Cc3ccc4c(c3)OCO4)C[C@H]21`, which “activity change, negative = inhibition” value is on record?
A: The value was 59.2% [at 43.1 µM].

Q: With `CN1CCN(c2ccc(-c3noc([C@@H]4CCCN4C4CCCCC4)n3)cn2)CC1` as the molecule, how does the Potency read?
A: Its Potency is 19.3 µM (active).

Q: With `CCNc1nc(OC)nc(Oc2ccc(=O)n(-c3ccccc3)n2)n1` as the molecule, how does the Potency read?
A: Its Potency is 5.96 µM (active).

Q: With `CC1(C)C(=O)N(CC2CCOCC2)[C@H]2CN(CCCc3ccccc3)C[C@@H]2[S+]1(=O)[O-]` as the molecule, how does the “activity change, negative = inhibition” value read?
A: The value was 0% [at 43.1 µM].

Q: Which Potency does the source give for `O=C(c1cccc(Cl)c1)N1CCC(c2nc3c(nnn3Cc3ccc(F)cc3F)c(=O)[nH]2)CC1` here?
A: Its Potency is 5.96 µM (active).

Q: For `CCOc1ccc(OCC)c(NC(=O)c2nnn(CC(=O)Nc3cc(Cl)ccc3OC)c2N)c1`, which “activity change, negative = inhibition” value is on record?
A: Its value is 35%.

Q: Which “activity change, negative = inhibition” value does the source give for `Cn1c2c(c(=O)n(C)c1=O)C(c1cc(Br)ccc1F)CC(=O)N2` (configuration not stated) here?
A: Its value is 44.2%.

Q: Which Potency does the source give for `COc1ccc(CN2CCCC(N3CCc4ccccc4C3)C2)c(O)c1` (configuration not stated) here?
A: Its Potency is 2.99 µM (active).

Q: For `Cc1cccc(CNC(=O)c2cc3c(N4CCSCC4)nc(C)cn3n2)c1`, which “activity change, negative = inhibition” value is on record?
A: Its value is -2.01%.

Q: For `COc1cccc(NC(=O)c2sc3nc(C)c(C(=O)Nc4ccc(C)cc4C)c(-c4ccccc4Cl)c3c2N)c1`, which Potency is on record?
A: Its Potency is 2.66 µM (active).

Q: With `COCCOc1cc(=O)n2c(c1C(=O)NCc1ccc(OC)cc1)CCOCC2` as the molecule, how does the “activity change, negative = inhibition” value read?
A: Its value is -24.8%.

Q: With `CN(C)Cc1cc(C[C@@H]2C[C@H](NCc3ccccc3O)C2(C)C)no1` as the molecule, how does the Potency read?
A: Its Potency is 17.2 µM (active).

Q: Which Potency does the source give for `CS(=O)(=O)c1ccc(C(=O)Nc2ccc(-c3nc4ccccc4[nH]3)cc2)cc1` here?
A: Its Potency is 7.5 µM (active).

Q: For `Fc1ccc(-c2csc3ncnc(Cl)c23)cc1`, which Potency is on record?
A: Its Potency is 3.35 µM (active).

Q: For `CCOC(=O)C1(Cc2ccc(Cl)cc2)CCN(Cc2ccc(OC)cc2O)CC1`, which Potency is on record?
A: Its Potency is 0.188 µM (active).

Q: Which Potency does the source give for `N#CC(=C1CCCC1)c1nc(-c2ccccc2O)cs1` here?
A: Its Potency is 9.44 µM (active).

Q: Which Potency does the source give for `Cc1ccc(O)c(CN2CCCC(c3nc(CC(C)C)no3)C2)c1` (configuration not stated) here?
A: The Potency was 9.44 µM (active).

Q: With `Cc1cn2nc(-c3nc(C4CCCN(C(=O)c5cccc(Cl)c5)C4)no3)cc2c(=O)[nH]1` (configuration not stated) as the molecule, how does the “activity change, negative = inhibition” value read?
A: The value was -16.5%.

Q: For `CCOC(=O)C1(Cc2ccccc2C(F)(F)F)CCNCC1`, which “activity change, negative = inhibition” value is on record?
A: The value was -24%.

Q: Which “activity change, negative = inhibition” value does the source give for `COc1ccc(-c2ccc3nnc(CNC(=O)Cc4cccc(F)c4)n3n2)cc1` here?
A: The value was 38.7%.

Q: For `CCOc1ccccc1NC(=O)c1c(NC(=O)COc2ccccc2)sc2c1CCCCC2`, which “activity change, negative = inhibition” value is on record?
A: Its value is 0%.

Q: For `COc1ccc(-c2noc(N3CCN(c4ccc(C)cc4)C(C)C3)n2)cc1OC` (configuration not stated), which “activity change, negative = inhibition” value is on record?
A: The value was 19.4%.

Q: Which Potency does the source give for `Cc1cc(N2CCN(C3CCCCC3)CC2)nc2cccc(O)c12` here?
A: Its Potency is 5.31 µM (active).
